High-throughput results deposited in PubChem by National Center for Advancing Translational Sciences (NCATS).
IDH1 R132H inh: human IDH1 R132H inhibition | IDH1-R132H enzyme, NADPH consumption, diaphorase/resazurin fluorescence | Potency, µM (highest dose often 76.6 µM), for the others: top-dose activity change, negative = inhibition, actives largely listed as inhibitors | actives 0.093% (n = 390,000) | O75874 | AID 602179; also: potency is read from the fitted curve at half-maximal effect; % is scaled to controls: 0 for no effect and ±100 for the full control effect; nearly all actives have a fitted effect of over 65% in size
Target sequence (O75874 whole entry R132H, stated change not applied): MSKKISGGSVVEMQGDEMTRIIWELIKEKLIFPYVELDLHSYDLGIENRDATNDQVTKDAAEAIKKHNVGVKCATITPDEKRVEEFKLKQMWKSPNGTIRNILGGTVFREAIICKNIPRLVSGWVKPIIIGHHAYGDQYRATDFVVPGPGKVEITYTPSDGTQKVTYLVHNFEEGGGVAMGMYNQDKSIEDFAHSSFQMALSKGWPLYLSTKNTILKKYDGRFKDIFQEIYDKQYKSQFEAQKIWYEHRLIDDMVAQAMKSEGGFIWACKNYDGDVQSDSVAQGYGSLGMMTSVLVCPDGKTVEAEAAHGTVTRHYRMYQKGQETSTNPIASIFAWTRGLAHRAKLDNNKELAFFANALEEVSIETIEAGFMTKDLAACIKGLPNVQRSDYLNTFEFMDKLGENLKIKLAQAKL
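IDH1-R132H (0.5 ug/mL dispensed) in pH 7.5 Tris buffer was preincubated 30 min with compound, then given a substrate mix of 0.016 mM NADPH and 2 mM alpha-KG for 80 min at room temperature; remaining NADPH was read by diaphorase/resazurin fluorescence.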
Nrf2 activator: activates Nrf2 signaling | actives 0.31% (n = 410,000) | Potency, µM (series often up to 46.1 µM), without a hit: at the top dose activation, actives largely listed as activators | AID 624171 | AREc32 ARE-luciferase reporter (MCF7-derived line), luminescence, 24 h; also: potency is read from the fitted curve at half-maximal effect; % of control where 0% means no effect; nearly all actives have a fitted effect of over 65% in size
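Luciferase luminescence (Steady-Glo, 30 min at room temperature) served as the read-out of ARE activation in AREc32 cells treated with compounds for 24 hr at 37 deg C.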
Nrf2 block: inhibitors of Nrf2 signaling; A549 ARE-Fluc reporter, luciferase luminescence, 18-24 h; Potency, µM (doses to about 46 µM), for the others: at the highest dose activity change, negative = inhibition, actives largely listed as inhibitors; actives 2.1% (n = 360,000); AID 504444; also: potency is read from the fitted curve at half-maximal effect; % is scaled to controls: 0 for no effect and ±100 for the full control effect; nearly all actives have a fitted effect of over 60% in size
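Quantitative HTS in A549 cells stably bearing an antioxidant response element-firefly luciferase construct. Inhibition of Nrf2-driven transcription was scored by luminescence after 18-24 h of compound exposure at 37 °C.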
A549 viability: A549 cytotoxicity, counter-screen for Nrf2 inhibitors | A549 ARE-Fluc cells, CellTiter-Fluor viability, 18-24 h | Potency, µM (doses to about 46 µM), inactives show at the highest dose activity change, negative = cytotoxicity, most hits filed as inhibitors | actives 0.16% (n = 390,000) | AID 504648; also: potency is read from the fitted curve at half-maximal effect; % is scaled to controls: 0 for no effect and ±100 for the full control effect
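Cytotoxicity counterscreen: CellTiter-Fluor fluorescence was measured in A549 ARE_Fluc cells after 18-24 h of compound exposure in a concentration series. The subsequent BugLite luminescent read reports ARE-luciferase activity.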
Anesthetic bind: candidate novel general anesthetic via apoferritin binding. apoferritin/1-aminoanthracene competitive binding, fluorescence. Potency, µM (titrated, usually from 77.5 µM), for the others: at the top dose activity change, negative = displacement, usual class: inhibitors. actives 0.074% (n = 350,000). AID 485281; also: potency is read from the fitted curve at half-maximal effect; % is scaled to controls: 0 for no effect and ±100 for the full control effect; nearly all actives have a fitted effect of over 20% in size
Target sequence (P02791 2-175 limits assumed): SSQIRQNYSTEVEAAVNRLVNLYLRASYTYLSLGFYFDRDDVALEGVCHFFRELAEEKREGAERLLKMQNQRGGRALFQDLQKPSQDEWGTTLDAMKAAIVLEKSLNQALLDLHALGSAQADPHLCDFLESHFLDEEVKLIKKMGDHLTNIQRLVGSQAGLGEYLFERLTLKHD
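10 uM apoferritin + 50% sat. 1-AMA, PBS; cpd 10 min RT; Ex380/Em535 endpoint; normalized to free probe vs complex; 4-param Hill fit; propofol titration as pos. ctrl.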
Giardia kill: Giardia lamblia killing; activity change, % at 7.66 µM, hits read low; Giardia lamblia trophozoite viability; actives 0.15% (n = 340,000); in the data active = activity change below about -80%; inconclusive = between about -30% and that limit;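 also: parasites exposed to compound for two days anaerobically before the ATP read; % is scaled to controls: 0 for no effect and ±100 for the full control effect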
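Trophozoites 100 cells/well + cpd; 48 hrs, 37 deg C, anaerobic. ATPLite 1-Step added, 15-30 min RT, luminescence read (ATP-based viability).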
* marks the source's active call; other numbers are inactive results; ? = inconclusive; · = no result given; ! = not active in a repeat; [ ] = dose if it differs, or a comment. Shown are actives, neighbours in structure and some others; about 2.3% of the full set was active somewhere. Unless noted, calls follow the shape of the dose curve; as a rule, active = well fitted curve in the direction sought with a large enough effect; inconclusive = small, poorly fitted or top-dose-only effect, or another doubt; inactive = no such curve, though single readings can be large; an effect the other way counts as inactive or inconclusive.

SMILES | IDH1 R132H inh | Nrf2 activator | Nrf2 block | A549 viability | Anesthetic bind | Giardia kill
COc1cc2cc(C(=O)N3CCOCC3)cc(-c3ccc(C)cc3)c2cc1OC | -20% | 0% | 18µM* | ? | -12% | 17
O=S(=O)(c1ccc(NC(=S)N/N=C/c2c3ccccc3cc3ccccc23)cc1)N1CCOCC1 | 4% | 5% | 9.2µM* | -7% | -18% | 35
COc1ccc(Cc2c(-c3ccco3)nc3ccc(Br)cn23)c(C)c1 | · | 8.9µM* | · | · | · | ·
CCOC(=O)N1CCc2c(sc3c2c(=O)n(-c2ccc(CC)cc2)c(=O)n3Cc2cc(C)ccc2C)C1 | -18% | -1% | 4% | 0% | 6% | ·
COc1ccc(CCn2c(=O)c3cccnc3n(CC(=O)Nc3c(C)cccc3C)c2=O)cc1OC | 4% | 0% | 12% | 1% | -3% | ·
O=C(CCN1C(=O)/C(=C\c2ccccc2F)SC1=S)N1CCOCC1 | 9% | 10% | · | · | · | ·
C(=N\Nc1nc(-c2ccccc2)cs1)/c1cccnc1 | 4% | 11% | 17% | -5% | -8% | 1
O=S(=O)(c1cccc(-c2nnc(SCc3nc4ccccc4s3)o2)c1)N1CCOCC1 | 4% | 14µM* | ? | 7% | -13% | -13
C[C@H]1COC(=O)[C@H]2CCCN2C(=O)[C@@H](C)COC(=O)[C@H](Cc2ccccc2)NC1=O | · | · | · | · | 6%[15.3 µM] | ·
CC(=O)c1ccc(N2CCN(C(=O)C3CCN(S(=O)(=O)c4ccc5c(c4)CC(C)N5C(C)=O)CC3)CC2)cc1 (configuration not stated) | -14% | 3% | 15µM* | -1% | -7% | -6
Cn1cnc(S(=O)(=O)N2CCCCC2c2cc(C(=O)Nc3cccc(C#N)c3)no2)c1 (configuration not stated) | · | 5% | · | · | · | ·
CCCCC[C@H](O)/C=C/C=C\C/C=C\C/C=C\CCCC(=O)O | · | · | · | · | 4% | ·
C#CC(=O)N(c1ccc(OC)c(OC)c1)C(C(=O)NC1CCCC1)c1cccs1 (configuration not stated) | 3% | ? | 23µM* | ? | 7% | 2
Cc1ccccc1OCC(=O)Nc1ccc(C)c(S(=O)(=O)N2CCCCCC2)c1 | -1% | 1% | 23µM* | -23% | · | 8
CCCOc1ccccc1C1CC(=O)Nc2cc3c(cc21)OCCO3 (configuration not stated) | -3% | 4% | 21µM* | ? | -11% | 4
NC(=O)c1ccccc1NCC(=O)c1ccc(Cl)cc1 | 52µM* | 0% | 3% | 1% | -9% | -7
O=C(COC(=O)c1cc([N+](=O)[O-])ccc1N1CCOCC1)Nc1ccc(Cl)cc1 | -5% | 0% | 18µM* | ? | ? | -23
Cc1ccccc1C(=O)NNC(=S)Nc1cccc(C(F)(F)F)c1 | 8% | -2% | 12µM* | ? | -6% | 8
CCOc1ccc(CCNCc2c(C(=O)O)c(C)n(Cc3ccccc3F)c2C)cc1 | -13% | 4% | -3% | -3% | 2% | ·
COc1ccc(C2Nc3ccccc3C(=O)N2Cc2ccccc2)cc1COc1cccc(Cl)c1 (configuration not stated) | · | · | -12% | 3% | · | ·
O=C(Nc1cccc(S(=O)(=O)C(F)F)c1)c1ccc(S(=O)(=O)N2CCCCC2)cc1 | 6% | 1% | 16µM* | ? | -13% | 19
Clc1ccccc1-c1nn2c(-c3cc(-c4ccccc4)n[nH]3)nnc2s1 | · | · | 23µM* | -15% | · | 3
CN(C)S(=O)(=O)c1cccc(NC(=O)c2ccc(S(=O)(=O)N3CCCCC3)cc2)c1 | 6% | 2% | ? | -4% | · | -7
Cc1cc(C)cc(C(=O)N2CC(=O)Nc3ccc(Br)cc3C2c2ccccc2)c1 (configuration not stated) | -17% | 0% | · | -4% | 0% | ·
Brc1ccc(-c2nnc(-c3cccnc3)c3conc23)cc1 | -1% | 7.1µM* | 20% | -2% | · | 4
SMILES | IDH1 R132H inh | Nrf2 activator | Nrf2 block | A549 viability | Anesthetic bind | Giardia kill
Cc1ccc(SCc2nc(-c3ccc(C(=O)NCCc4ccc(Cl)cc4)cc3)oc2C)cc1 | 7% | 0% | ? | 0% | -8% | ·
O=C(COC(=O)c1ccccc1)Nc1ncc([N+](=O)[O-])s1 | 8% | 3% | -2% | ? | · | ?
CCc1nnc(NC(=O)CCC(=O)N2CCN(CCOc3ccc(C)cc3)CC2)s1 | 4% | -1% | 21µM* | -12% | -19% | 2
Cc1ccc(NC(=O)C2CCN(S(=O)(=O)c3ccc(N4CCCC4=O)cc3)CC2)cc1Cl | 2% | 0% | 10µM* | -5% | -9% | -2
CC(C)Oc1ccc(CNC(=O)c2ccc(NC(=O)c3nsc4ccccc34)cc2)cc1 | -5% | 0% | · | 2% | ? | ·
Cc1[nH]n2c(=O)cc(C(C)C)nc2c1-c1ccccc1 | -2% | 0% | ? | -12% | -9% | 2
Cc1nn(C)c(C)c1NC(=O)COc1ccc(F)cc1Br | 5% | 0% | 23µM* | 1% | · | 4
COC(CNC(=O)c1ccc2nc(-c3ccccc3)c(-c3ccccc3)nc2c1)OC | 6% | 0% | 16µM* | -15% | -6% | 7
COc1ccc(NS(=O)(=O)c2c(C)cc(C)cc2C)cc1 | 10% | 0% | 21µM* | ? | -20% | 3
COCCCNC(=O)CSc1nc(-c2cccc(F)c2)[nH]c1-c1ccccc1 | 21% | 0% | 15µM* | -24% | -2% | ·
COc1ccc(CCNC(=O)c2ccc3c(c2)c(C)c(C)n3Cc2ccc(F)cc2)c(OC)c1OC | -4% | 0% | -22% | 0% | 62% | ·
COc1cccc2cc(C(=O)NCCc3c(C)[nH]c4ccc(Br)cc34)c(=O)oc12 | 8% | 0% | -8% | 7% | 44% | ·
COc1ccc(S(=O)(=O)N(C)c2ccc(C(=O)N3CCCCC3)cc2)cc1OC | -5% | 2% | 12µM* | 5% | -8% | 5
Cc1cnc(Nc2nc3ccccc3o2)nc1C(=O)Nc1cccc(C(F)(F)F)c1 | -10% | 7% | 16µM* | ? | -6% | 1
CC(=O)N1CCc2cc(S(=O)(=O)Nc3ccc(C)c(C)c3)ccc21 | · | · | 15µM* | -5% | · | ·
C(=N/n1c2ccccc2c2ccccc21)/c1ccco1 | -1% | 3.2µM* | · | 12% | -2% | 1
